Six compounds from PubChem BioAssay AID2117 (The Scripps Research Institute Molecular Screening Center, 2009) can be followed below.

Active and inactive are the calls of the source. The rule behind the calls is not given here.

For the test, the system named is VP16. Kind of test: LXR, FXR and VP16 reporter activity, cell-based, luciferase reporter, ROR modulator project, late-stage follow-up (AID 2117). The following applies: cell-based luciferase reporter panel, at 10 µM; fold change: max fold change; inhibition: stronger effect = higher value. (Reporter assays use an easily measured gene product as a stand-in for the process of interest.)

The term inhibition denotes the drop in the measured response relative to a control, in per cent. On to `COc1cccc(S(=O)(=O)Nc2ccc(C(O)(C(F)(F)F)C(F)(F)F)cc2)c1`, for which the fold change was determined as 0.91 and the inhibition was 9% (inactive).

Turning to `CC(C)(C)c1ccc(S(=O)(=O)Nc2ccc(C(O)(C(F)(F)F)C(F)(F)F)cc2)cc1`, the fold change is 0.9 and the inhibition was 10% (inactive).

Take `O=S(=O)(Nc1ccc(C(O)(C(F)(F)F)C(F)(F)F)cc1)c1cccc2cccnc12`: the fold change came to 1.03 and the inhibition was 0% (inactive).

Turning to `O=S(=O)(Nc1ccc(C(O)(C(F)(F)F)C(F)(F)F)cc1)c1ccc(Cl)c2nonc12`, the fold change was 0.61 and the inhibition is 39% (inactive).

For `COC(=O)c1sccc1S(=O)(=O)Nc1ccc(C(O)(C(F)(F)F)C(F)(F)F)cc1`, the fold change is 0.94 and the inhibition was found to be 6%.

In the case of `O=S(=O)(Nc1ccc(C(O)(C(F)(F)F)C(F)(F)F)cc1)c1cccc2ccccc12`, the fold change amounted to 0.95 and the inhibition was 5% (inactive).
